Measured values from PubChem BioAssay AID504834 (National Center for Advancing Translational Sciences (NCATS), 2011).
Screen size: about 320,000 compounds; about 22,000 (6.9%) were called active. About 27% were inconclusive and are not listed. Calls come from the whole dose curve; as a rule, active = well fitted inhibition curve with a large enough effect; inconclusive = small, poorly fitted or top-dose-only effect, or another doubt; inactive = no such curve, though single readings can be large or run the other way. The entries come from a sample that favours actives as a whole. A call without a number means that no potency is given here.

Assay: Primary qHTS for delayed death inhibitors of the malarial parasite plastid, 96 hour incubation
Conditions: P. falciparum luciferase reporter growth; series mostly up to 28.7 µM
In short: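 96 h incubation, 37 C, 5% CO2, of luciferase-reporter P. falciparum-infected RBCs (2% hematocrit, 0.05% parasitemia final) with test compounds; endpoint luminescence.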
Potency is the fitted concentration of half-maximal effect.

SMILES | Potency | activity change, negative = inhibition
Cc1ccc(C(NC(=O)N2CCCC2)C(Cl)(Cl)Cl)cc1F (configuration not stated) | 8.28 µM (active) | –
CC(C(=O)N1CCN(c2ccccc2F)CC1)c1ccc([N+](=O)[O-])cc1 (configuration not stated) | 9.28 µM (active) | –
N#Cc1ccsc1NC(=O)CN1CCCCC1 | inactive | –
CC(C)CNS(=O)(=O)c1ccc(C(=O)Nc2ccc3c(c2)OCO3)cc1 | inactive | –
Nc1nc(NCc2ccccc2)n(-c2ccccc2)n1 | inactive | –
O=C(NCCCN1CCCC1=O)c1ccc(S(=O)(=O)Nc2ccccc2)cc1 | inactive | –
CCOc1cc(/C=N/NC(=O)c2cccc(S(=O)(=O)N3CCOCC3)c2)ccc1OCC(=O)N(C)C | inactive | –
Cc1ccc(OCCCCN2CCCCC2)c(Br)c1 | inactive | –
O=C(NCCCn1ccnc1)C1CCCN(S(=O)(=O)c2cc(Cl)ccc2Cl)C1 (configuration not stated) | inactive | –
Cn1c(=NC(=O)CSCC(=O)N2CCCCC2)sc2ccccc21 | inactive | –
COc1ccc(NC(=O)C(C)N2c3cccc4cccc(c34)S2(=O)=O)c(OC)c1 (configuration not stated) | 2.94 µM (active) | –
COC(=O)C1(C)CC1(c1ccccc1)c1ccccc1 (configuration not stated) | inactive | –
CCOc1ccc(-c2cc(C)[n+](CCN(CC)CC)c(-c3ccc(OCC)cc3)c2)cc1 | 0.37 µM (active) | –
COc1ccc(CCNC(=O)CCCCCNC(=O)N2CCn3c2nc2ccccc23)cc1OC | 14.7 µM (active) | –
O=C(O)c1ccc(NS(=O)(=O)c2ccc3c(c2)C(=O)c2cc(S(=O)(=O)Nc4ccc(C(=O)O)cc4)ccc2-3)cc1 | 0.329 µM (active) | –
CC(C)C[C@H](NC(=O)N1CCn2c1nc1ccccc12)C(=O)NC1CC1 | inactive | –
CCc1ccc(C2C(C#N)=C(N)Oc3n[nH]c(CC(=O)OC)c32)cc1 (configuration not stated) | inactive | –
N#Cc1ccc(S(=O)(=O)NCC(=O)OCC(=O)NCCc2ccccc2)cc1 | inactive | –
CCc1ccc[n+](-c2nc([O-])sc2C=O)c1 | inactive | –
CCSc1nc(-c2ccc(OC)cc2)cc(-c2ccc(OC)cc2)c1C#N | 4.65 µM (active) | –
O=C(c1cccc2ccccc12)N1CCN(c2ccccc2F)CC1 | inactive | –
Cc1ccc(C)c(OCCC(=O)OCC(=O)N2CCN(c3ccccc3)CC2)c1 | inactive | –
CN(C(=O)COC(=O)c1cc(-c2ccco2)nc2ccccc12)C1CCS(=O)(=O)C1 (configuration not stated) | inactive | –
CCOc1cccc(NC(=O)C2CCCN(S(=O)(=O)c3ccc(OC)cc3)C2)c1 (configuration not stated) | inactive | –
O=C(NCC1(N2CCCCC2)CCCCC1)c1ccc(NS(=O)(=O)c2ccc(F)cc2)cc1 | 10.4 µM (active) | –
COC(=O)c1ccc(C(=O)OC)c(NC(=S)N2CCCCC2)c1 | inactive | –

SMILES | Potency | activity change, negative = inhibition
Cc1csc(/N=C/N(C)C)c1C#N | inactive | –
C=CCN(C(=O)Nc1ccc2oc(C)nc2c1)c1ccccc1 | inactive | –
COc1cc(OC)nc(N/N=C(\c2ccccc2)c2ccncc2)n1 | 5.22 µM (active) | –
CCOc1ccccc1CN1CCN(C2CCC2)CC1CCO (configuration not stated) | inactive | –
COc1ccccc1CNS(=O)(=O)c1cc(C(=O)NCc2ccccn2)c(Cl)cc1Cl | inactive | –
CCOC1CCCCC1NS(=O)(=O)c1ccc(Cl)cc1 (configuration not stated) | 9.28 µM (active) | –
CCOC(=O)NN1C(=O)c2ccccc2NC1c1cccc(O)c1 (configuration not stated) | inactive | –
COc1cc(OC)cc(C(=O)NNC(=O)CNC(=O)c2ccc(Br)o2)c1 | inactive | –
COc1ccc(N2CC(NS(=O)(=O)c3ccc4ccccc4c3)CC2=O)cc1 (configuration not stated) | inactive | –
CCN1CCN(Cc2nc3c(c(=O)n(C)c(=O)n3C)n2CC(=O)c2ccccc2)CC1 | inactive | –
CC(Sc1ncnc2c1cnn2-c1ccccc1)C(=O)Nc1ccc(N2CCOCC2)cc1 (configuration not stated) | inactive | –
O=C(/C=C/c1cccc(C(F)(F)F)c1)N1CCN(c2ccccn2)CC1 | inactive | –
CN(C(=O)COc1ccccc1)c1nnc(-c2ccncc2)s1 | 4.15 µM (active) | –
CCOC(=O)c1ccc(NC(=O)CSc2ncccn2)cc1 | inactive | –
Cc1cccc(Cn2c(SCCO)nc3c2c(=O)n(C)c(=O)n3C)c1 | inactive | –
CS(=O)(=O)Nc1cccc(C2=NN(C(=O)c3cccc(F)c3)C(c3cccs3)C2)c1 (configuration not stated) | inactive | –
COC(=O)c1ccc(NC(=O)CSc2nnc(C3CC3)n2C)cc1 | inactive | –
O=C(NC1CCN(Cc2ccccc2)CC1)c1ccccc1F | – | 202% [at 5.75 µM] (inactive)
Cc1cc(C)c(C(=O)CSc2nc(C)cc(=O)[nH]2)c(C)c1 | inactive | –
CCN(CC)C(=O)C1CCC(C)(C(=O)O)C1(C)C (configuration not stated) | inactive | –
COc1ccc(Cc2nnc(SCC(=O)Nc3ccc(C)c(Cl)c3)[nH]c2=O)cc1 | inactive | –
Cc1ccc(SCc2cc(=O)[nH]c(N3CCCCC3)n2)cc1 | 5.22 µM (active) | –
O=C(CNC(=O)c1cccnc1)N/N=C/c1cc(Br)c(O)c(Br)c1 | inactive | –
CC(Sc1nn(-c2ccc(Cl)cc2)c(=S)s1)C(=O)NCC1CCCO1 (configuration not stated) | inactive | –
Cc1cccc(-c2noc(CCC(=O)NC3CCCC3)n2)c1 | inactive | –
CC(=O)Nc1ccc(C(=O)Nc2nc(-c3cc(C)n(Cc4ccccc4)c3C)cs2)cc1 | 4.15 µM (active) | –

SMILES | Potency | activity change, negative = inhibition
CC(C)Oc1ccc(CCc2n[nH]c(=S)n2Cc2ccccc2)cc1 | 2.08 µM (active) | –
O=C(CCc1ccc(S(=O)(=O)N2CCOCC2)cc1)Nc1ccc2ccccc2c1 | 5.22 µM (active) | –
CC(C)(C)n1cnnc1Sc1ccc([N+](=O)[O-])cn1 | 1.65 µM (active) | –
CCN(CC)CCCNC(=O)c1cc2c(=O)[nH]c3ccc(C)cc3c2s1 | inactive | –
CN(C)c1ccc(C2Nc3ccccc3C(=O)N2NS(=O)(=O)c2ccccc2)cc1 (configuration not stated) | inactive | –
COc1cccc(C(=O)OCC(=O)c2[nH]c(C)c(C(C)=O)c2C)c1 | inactive | –
COc1ccc(C)cc1NC(=O)C(Sc1ccccc1)c1ccccc1 (configuration not stated) | inactive | –
O=C1C=C(c2cccc(Cl)c2O)C[C@@H](c2ccc(F)cc2)C1 | 4.65 µM (active) | –
Cc1ccc(N=C2SCCCN2C(=O)c2cccc(N3C(=O)CCC3=O)c2)cc1Cl | inactive | –
CN(Cc1c(F)cccc1Cl)C(=O)CNC(=O)c1ccc2c(c1)OCO2 | inactive | –
O=C(Nc1ccc(Cl)cc1)N1CCc2[nH]c3ccccc3c2C1 | inactive | –
O=C(CNC(=O)OCc1ccccc1)NC1CCCCNC1=O (configuration not stated) | inactive | –
Cc1cccc(C(=O)N2CCN(S(=O)(=O)N3CCCCC3)CC2)c1 | inactive | –
Cc1ccc(N2C(=O)CC(N3CCSCC3)C2=O)c(C)c1 (configuration not stated) | inactive | –
CC(=O)Nc1ccc(NC(=O)c2ccc3c(c2)C(=O)N(c2ccccc2C)C3=O)cc1 | inactive | –
CC1(NC(=O)CCS(=O)(=O)c2ccc(Cl)cc2)CCS(=O)(=O)C1 (configuration not stated) | inactive | –
Cc1nn(-c2ccccc2)c(=O)c2noc(C)c12 | inactive | –
CC(=O)c1ccc(NC(=O)CCNS(=O)(=O)c2cc(Br)cnc2N)cc1 | inactive | –
O=C(CSc1ncccn1)N1CCCC1 | inactive | –
O=C(Cn1nc([N+](=O)[O-])nc1Br)NC1CCCCC1 | inactive | –
CC(=O)Nc1ccc(Nc2nc3c(S(=O)(=O)c4ccc(C)c(C)c4)nnn3c3ccccc23)cc1 | inactive | –
CCCOc1ccc(Cc2c(O)nc(SC)[nH]c2=O)cc1C | inactive | –
CCOc1cc(C2C(C(=O)c3ccco3)=C(O)C(=O)N2Cc2ccccc2)ccc1O (configuration not stated) | inactive | –
COc1cc(/C=N/NC(=O)CNC(=O)c2ccncc2)ccc1OC(C)=O | inactive | –
CCC(C(=O)OCCN(CC)CC)c1ccccc1 (configuration not stated) | inactive | –
COC(=O)[C@@H]1CC(O)CN1C(=O)C12CC3CC(CC(C3)C1)C2 (some centres not stated) | inactive | –

SMILES | Potency | activity change, negative = inhibition
COc1cccc(/C=C2\Sc3ccc(C(=O)NCC4CCCO4)cc3N(C)C2=O)c1 (configuration not stated) | inactive | –
Cc1ccc(CNC(=O)CCN2C(=O)[C@@H]3Cc4ccccc4CN3C2=O)cc1 | inactive | –
Cc1cccc(N(Cc2ccccc2)C(=O)c2ccccc2F)c1 | inactive | –
Cc1ccc(S(=O)(=O)NCCSC(C)(C)C)cc1 | inactive | –
Cc1ccc(S(=O)(=O)N(C)CC(=O)NCCc2c[nH]c3ccccc23)cc1 | inactive | –
Cc1ccc(N2C(=O)CC(Nc3cccc4ccccc34)C2=O)cc1 (configuration not stated) | inactive | –
COc1ccc(N2CCN(C(=O)Cn3cnc4sc(C)c(S(=O)(=O)N5CCOCC5)c4c3=O)CC2)cc1 | inactive | –
O=C(c1cc2nc(-c3ccccc3)cc(-c3ccccc3)n2n1)N1CCC2(CC1)OCCO2 | inactive | –
C/C(N)=C(/C#N)C(=O)COC(=O)C1=NN(c2ccccc2)C(=O)CC1 | inactive | –
C/C(=N\N(C)C)c1ccc(OCCOc2ccc([N+](=O)[O-])cc2)cc1 | inactive | –
Cc1cc(/C=C2/SC(=O)N(CC(=O)N3CCCC3)C2=O)c(C)n1C | inactive | –
O=C(CSC1=NS(=O)(=O)c2cc(F)ccc2N1)Nc1ccccc1F | inactive | –
CC1C(=O)N2CCCc3cc(S(=O)(=O)NCc4ccc(F)cc4)cc1c32 (configuration not stated) | inactive | –
Clc1nc(NC2CCCC2)nc(N2CCOCC2)n1 | 11.7 µM (active) | –
C/C(=N\NC(=O)Cc1ccc(Br)cc1)c1cccnc1 | inactive | –
COC(=O)C1CCCCN1C(=O)c1ccc(OC2CCN(C(C)=O)CC2)c(OC)c1 (configuration not stated) | 11.7 µM (active) | –
COc1ccc(NS(=O)(=O)c2ccc(C)c(C(=O)NNC(=O)c3csc(N4CCOCC4)n3)c2)cc1 | inactive | –
COc1ccc(C2/C=C\CN(S(=O)(=O)c3cccs3)CC(=O)N2Cc2ccc(F)cc2)cc1 (configuration not stated) | 10.4 µM (active) | –
C[C@@H]1O[C@@H](OC[C@H]2O[C@@H](Oc3c(-c4ccc(O)cc4)oc4cc(O)cc(O)c4c3=O)[C@H](O)[C@@H](O)[C@@H]2O)[C@H](O)[C@H](O)[C@H]1O | inactive | –
CC(=O)Nc1ccc(NC(=O)C(NS(=O)(=O)c2ccc3c(c2)OCCO3)C(C)C)cc1 (configuration not stated) | inactive | –
CCCCn1c(-c2cccc(C)c2)nc2cc3[nH]c(=O)c(C(C)C)nc3cc21 | 4.15 µM (active) | –
Cc1cc(=O)cc(C)n1-c1ccc(Cl)c(Cl)c1 | inactive | –
CCOc1ccc2c(c1)C(c1ccc(C)cc1)=NNC(c1ccc(C)cc1)=N2 | inactive | –
COc1cc(Nc2nc3ccc(Cl)cc3n3cnnc23)cc(OC)c1OC | inactive | –
